The nature of assay [1]: qHTS assay to identify small molecule antagonists of the thyroid receptor (TR) signaling pathway - cell viability counter screen (AID 743064). Note: nearly all actives have a fitted effect of over 50% in size. Note: potency is the fitted concentration of half-maximal effect. An outline of the steps:
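Same-well viability check: GH3.TRE-Luc cells stimulated with 1 nM T3 alongside test compound for 23.5 h, followed by CellTiter-Fluor fluorescence.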

Assay [2] in a line: qHTS assay to identify small molecule antagonists of the thyroid receptor (TR) signaling pathway (AID 743065). Note: nearly all actives have a fitted effect of over 55% in size. Note: potency is the fitted concentration of half-maximal effect. An outline of the steps:
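GH3.TRE-Luc rat pituitary cells (two TREs driving luciferase) were dosed with compound, then stimulated with 1 nM T3 (final) for 23.5 h at 37 C. ONE-Glo luminescence was the read-out, with CellTiter-Fluor fluorescence as the cytotoxicity counter-screen.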

Assay [3] has as its system thyroid hormone receptor (rat, GH3 cells). In words: qHTS assay to identify small molecule agonists of the thyroid receptor (TR) signaling pathway (AID 743066; calls by dose curve; note: potency is the fitted concentration of half-maximal effect).
Assay [4] concerns the target Estrogen receptor (Homo sapiens) (UniProt P03372). In words: qHTS assay to identify small molecule antagonists of the estrogen receptor alpha (ER-alpha) signaling pathway (AID 743069; active = well fitted curve in the direction sought with a large enough effect in the signal ratio in the repeat runs, not every such curve was filed as active; inconclusive = weak or mixed curves, or effect the other way; inactive = no such curve, though single readings can be large or run the other way; the % refers to the signal ratio; note: potency is the fitted concentration of half-maximal effect). A digest of the protocol: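 Beta-lactamase FRET fluorescence is read after 2 hr at room temperature with LiveBLAzer B/G substrate. Before that, ER-alpha-bla HEK293 cells sit 4 hr after plating, then receive compound plus 17beta-estradiol and incubate 18 hr at 37C.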

For assay [5] the target is unchanged. In words: qHTS assay to identify small molecule agonists of the estrogen receptor alpha (ER-alpha) signaling pathway (AID 743075; calls by dose curve;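 note: HEK293 GripTite cells with ER-alpha and UAS-driven beta-lactamase reporter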; note: potency is the fitted concentration of half-maximal effect).
For assay [6] the target is unchanged. In words: qHTS assay to identify small molecule agonists of the estrogen receptor alpha (ER-alpha) signaling pathway using the BG1 cell line (AID 743079). Note: nearly all actives have a fitted effect of over 20% in size. Conditions: BG1Luc4E2 cells, ERE-luciferase agonist, 22 h; activation: at 70.3 µM (top of the series).
Assay [7] in a line: qHTS assay to identify small molecule antagonists of the estrogen receptor alpha (ER-alpha) signaling pathway using the BG1 cell line (AID 743080; calls by dose curve;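 note: BG1 cells stimulated with 17beta-estradiol alongside compound; nearly all actives have a fitted effect of over 25% in size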; note: potency is the fitted concentration of half-maximal effect). A digest of the protocol: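 Quantitative HTS on the Tox21 10K library: BG1 cells with endogenous ER-alpha and ERE-luciferase reporter, 17beta-estradiol stimulation, 21.5 h compound exposure, luminescence endpoint with parallel fluorescence cytotoxicity counter-read.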

Assay [8] can be described thus: qHTS assay to identify small molecule antagonists of the estrogen receptor alpha (ER-alpha) signaling pathway using the BG1 cell line - cell viability counter screen (AID 743081).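 Note: compound given together with 17beta-estradiol as the ER stimulus; nearly all actives have a fitted effect of over 45% in size.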 Note: potency is the fitted concentration of half-maximal effect.
For assay [9], the target named is Aromatase (Homo sapiens) (UniProt P11511). In words: qHTS assay to identify aromatase inhibitors (AID 743083). Note: nearly all actives have a fitted effect of over 55% in size. Note: potency is the fitted concentration of half-maximal effect.
Chain of Aromatase (Homo sapiens) (P11511 whole entry, looked up): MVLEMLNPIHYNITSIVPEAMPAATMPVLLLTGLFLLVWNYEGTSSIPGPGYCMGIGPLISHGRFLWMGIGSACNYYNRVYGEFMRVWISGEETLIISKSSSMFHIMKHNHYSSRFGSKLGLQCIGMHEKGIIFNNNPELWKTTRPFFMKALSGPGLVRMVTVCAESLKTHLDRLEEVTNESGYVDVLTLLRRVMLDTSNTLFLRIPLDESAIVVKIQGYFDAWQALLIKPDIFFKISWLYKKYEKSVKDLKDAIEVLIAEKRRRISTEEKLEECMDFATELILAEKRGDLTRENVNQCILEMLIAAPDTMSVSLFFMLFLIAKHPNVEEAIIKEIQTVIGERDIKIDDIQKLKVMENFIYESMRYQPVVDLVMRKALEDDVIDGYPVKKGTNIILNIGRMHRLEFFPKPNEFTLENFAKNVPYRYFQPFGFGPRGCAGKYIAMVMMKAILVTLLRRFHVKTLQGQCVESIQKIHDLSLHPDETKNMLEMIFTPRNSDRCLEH
The nature of assay [10]: qHTS assay to identify aromatase inhibitors - cell viability counter screen (AID 743084).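 Note: cells stimulated with testosterone during compound exposure; nearly all actives have a fitted effect of over 55% in size.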 Note: potency is the fitted concentration of half-maximal effect.
Assay [11] addresses Aryl hydrocarbon receptor (Homo sapiens) (UniProt P35869). In words: qHTS assay to identify small molecule that activate the aryl hydrocarbon receptor (AhR) signaling pathway (AID 743085).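 Note: HG2L7.5c1 human HepG2 liver cells with stably integrated DRE-driven firefly reporter; nearly all actives have a fitted effect of over 15% in size.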 An outline of the steps:
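Reporter assay in engineered HepG2 line HG2L7.5c1, whose plasmid carries twenty dioxin responsive elements upstream of firefly luciferase. Treatment lasted 24 h at 37C; ONE-Glo luminescence gauged induction.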

Assay [12] in a line: qHTS assay to identify small molecule that activate the aryl hydrocarbon receptor (AhR) signaling pathway - cell viability counter screen (AID 743086). Note: nearly all actives have a fitted effect of over 45% in size. Note: potency is the fitted concentration of half-maximal effect. A digest of the protocol: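 HepG2-AhR-luc (HG2L7.5c1) cells, 4000/well, treated 24 h at 37 C with compound; viability measured as CellTiter-Fluor fluorescence after 30 min in the same wells as the luciferase read.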
In assay [13] the target is Peroxisome proliferator-activated receptor gamma (Homo sapiens) (UniProt P37231). In words: qHTS assay to identify small molecule agonists of the peroxisome proliferator-activated receptor gamma (PPARg) signaling pathway (AID 743094; active = well fitted activation curve with a large enough effect in the signal ratio in the repeat runs, not every such curve was filed as active; inconclusive = weak or mixed curves, or effect the other way; inactive = no such curve, though single readings can be large or run the other way; the % refers to the signal ratio). A digest of the protocol: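 Fluorescence-based beta-lactamase readout in HEK293H PPARg UAS-bla cells after 17 h compound exposure (37C) and 1 h B/G FRET substrate incubation at room temperature.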
Chain of Peroxisome proliferator-activated receptor gamma (Homo sapiens) (P37231 whole entry, looked up): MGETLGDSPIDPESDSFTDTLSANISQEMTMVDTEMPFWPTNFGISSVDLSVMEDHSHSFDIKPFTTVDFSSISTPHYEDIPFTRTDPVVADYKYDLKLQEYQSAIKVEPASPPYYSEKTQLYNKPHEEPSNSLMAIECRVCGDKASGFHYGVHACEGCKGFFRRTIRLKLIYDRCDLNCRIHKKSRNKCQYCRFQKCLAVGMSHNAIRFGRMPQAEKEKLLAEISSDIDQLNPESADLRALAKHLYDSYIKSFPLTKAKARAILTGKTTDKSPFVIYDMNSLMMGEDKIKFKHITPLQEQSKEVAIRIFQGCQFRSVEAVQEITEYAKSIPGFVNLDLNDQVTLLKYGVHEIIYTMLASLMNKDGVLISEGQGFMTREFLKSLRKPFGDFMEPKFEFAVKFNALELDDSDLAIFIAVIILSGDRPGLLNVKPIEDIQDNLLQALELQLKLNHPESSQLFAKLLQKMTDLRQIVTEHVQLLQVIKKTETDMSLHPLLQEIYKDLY

A short description of assay [14]: qHTS assay for small molecule agonists of the antioxidant response element (ARE) signaling pathway (AID 743202; active = well fitted activation curve with a large enough effect in the signal ratio in the repeat runs, not every such curve was filed as active; inconclusive = weak or mixed curves, or effect the other way; inactive = no such curve, though single readings can be large or run the other way; the % refers to the signal ratio). A digest of the protocol: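 HepG2 ARE-bla reporter line, 2,000 cells/well; 5 h preincubation 37 C/5% CO2; compound (DMSO) 16 h 37 C; B/G FRET substrate 2 h RT; fluorescence intensity.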
Assay [15] in a line: qHTS assay for small molecule agonists of the antioxidant response element (ARE) signaling pathway - cell viability counter screen (AID 743203; calls by dose curve; note: nearly all actives have a fitted effect of over 55% in size). An outline of the steps: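 Parallel cytotoxicity read-out for the ARE-bla screen: HepG2 reporter cells, 16 hrs with compounds, then CellTiter-Glo luminescence.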
Assay [16] in a line: qHTS assay for small molecule activators of the heat shock response signaling pathway - cell viability counter screen (AID 743209). Note: nearly all actives have a fitted effect of over 50% in size. Note: potency is the fitted concentration of half-maximal effect. A digest of the protocol: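 To flag cytotoxic compounds, HSE-bla HeLa cells plated at 1500 cells/well were dosed for 5 h at 37 C, followed by the reporter FRET read and then CellTiter-Glo, with luminescence recorded 30 min after reagent addition.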

The nature of assay [17]: qHTS assay for small molecule activators of the heat shock response signaling pathway (AID 743210; active = well fitted activation curve with a large enough effect in the signal ratio in the repeat runs, with a control signal flat, not every such curve was filed as active; inconclusive = weak or mixed curves; the % refers to the signal ratio;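 note: HeLa cells with beta-lactamase reporter driven by heat shock elements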). A digest of the protocol:
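Beta-lactamase reporter read-out: FRET substrate fluorescence after 2.5 h at RT, following 5 h compound treatment at 37 C of HeLa cells carrying HSE-driven bla reporter; quantitative HTS format.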

A short description of assay [18]: qHTS assay to identify small molecule antagonists of the estrogen receptor alpha (ER-alpha) signaling pathway - cell viability counter screen (AID 743074; calls by dose curve;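 note: HEK293 cells carrying ER-alpha-UAS-bla reporter stimulated with 17beta-estradiol; nearly all actives have a fitted effect of over 45% in size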; note: potency is the fitted concentration of half-maximal effect).
Assay [19] can be described thus: qHTS assay to identify small molecule antagonists of the peroxisome proliferator-activated receptor gamma (PPARg) signaling pathway - cell viability counter screen (AID 743194). Note: nearly all actives have a fitted effect of over 55% in size. Note: potency is the fitted concentration of half-maximal effect. Conditions: Potency: co-treated with 50 nM rosiglitazone unless noted. An outline of the steps: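 Cytotoxicity counter screen in PPARg-bla HEK293H cells, same wells as reporter assay. Compounds plus 50 nM rosiglitazone (final) for 17 h at 37 C, then viability read by CellTiter-Glo luminescence.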

Assay [20] has as its target Peroxisome proliferator-activated receptor gamma (Homo sapiens) (UniProt P37231). In words: qHTS assay to identify small molecule antagonists of the peroxisome proliferator-activated receptor gamma (PPARg) signaling pathway (AID 743191; calls by dose curve; note: nearly all actives have a fitted effect of over 30% in size). An outline of the steps:
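GeneBLAzer PPARg UAS-bla HEK293H cells, 5 h post-plating, exposed to compounds 17 h at 37C. LiveBLAzer B/G FRET substrate added for 1 h at room temperature; beta-lactamase reporter read by fluorescence intensity.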

Calls of active or inactive are those of the source. Unless noted, calls come from the whole dose curve; as a rule, active = well fitted curve in the direction sought with a large enough effect in the repeat runs; inconclusive = weak or mixed curves; inactive = no such curve, though single readings can be large; an effect the other way counts as inactive or inconclusive.

Chain of Aryl hydrocarbon receptor (Homo sapiens) (P35869 whole entry, looked up): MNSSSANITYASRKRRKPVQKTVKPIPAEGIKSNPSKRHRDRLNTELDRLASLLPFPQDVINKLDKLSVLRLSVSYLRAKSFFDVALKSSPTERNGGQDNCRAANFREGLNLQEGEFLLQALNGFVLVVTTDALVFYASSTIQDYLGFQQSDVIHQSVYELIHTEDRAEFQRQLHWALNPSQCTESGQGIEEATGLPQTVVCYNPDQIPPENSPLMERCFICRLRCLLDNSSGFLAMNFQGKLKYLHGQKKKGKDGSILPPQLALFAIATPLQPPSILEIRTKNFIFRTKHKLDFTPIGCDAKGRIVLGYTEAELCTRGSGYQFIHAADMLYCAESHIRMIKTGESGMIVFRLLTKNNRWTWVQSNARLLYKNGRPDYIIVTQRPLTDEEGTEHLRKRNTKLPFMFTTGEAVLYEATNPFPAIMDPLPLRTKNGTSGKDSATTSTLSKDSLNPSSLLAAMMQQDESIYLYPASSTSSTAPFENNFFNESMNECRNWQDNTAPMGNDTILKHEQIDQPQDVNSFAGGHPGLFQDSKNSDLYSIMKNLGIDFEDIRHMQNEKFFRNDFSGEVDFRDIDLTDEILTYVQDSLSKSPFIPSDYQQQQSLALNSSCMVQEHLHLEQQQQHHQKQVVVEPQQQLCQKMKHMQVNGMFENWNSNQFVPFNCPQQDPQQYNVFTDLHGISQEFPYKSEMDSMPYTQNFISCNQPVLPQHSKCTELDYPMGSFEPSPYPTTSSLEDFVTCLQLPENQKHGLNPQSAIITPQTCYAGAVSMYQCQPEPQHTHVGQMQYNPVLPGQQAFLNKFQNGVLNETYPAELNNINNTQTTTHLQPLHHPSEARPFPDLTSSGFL
Chain of Estrogen receptor (Homo sapiens) (P03372 whole entry, looked up): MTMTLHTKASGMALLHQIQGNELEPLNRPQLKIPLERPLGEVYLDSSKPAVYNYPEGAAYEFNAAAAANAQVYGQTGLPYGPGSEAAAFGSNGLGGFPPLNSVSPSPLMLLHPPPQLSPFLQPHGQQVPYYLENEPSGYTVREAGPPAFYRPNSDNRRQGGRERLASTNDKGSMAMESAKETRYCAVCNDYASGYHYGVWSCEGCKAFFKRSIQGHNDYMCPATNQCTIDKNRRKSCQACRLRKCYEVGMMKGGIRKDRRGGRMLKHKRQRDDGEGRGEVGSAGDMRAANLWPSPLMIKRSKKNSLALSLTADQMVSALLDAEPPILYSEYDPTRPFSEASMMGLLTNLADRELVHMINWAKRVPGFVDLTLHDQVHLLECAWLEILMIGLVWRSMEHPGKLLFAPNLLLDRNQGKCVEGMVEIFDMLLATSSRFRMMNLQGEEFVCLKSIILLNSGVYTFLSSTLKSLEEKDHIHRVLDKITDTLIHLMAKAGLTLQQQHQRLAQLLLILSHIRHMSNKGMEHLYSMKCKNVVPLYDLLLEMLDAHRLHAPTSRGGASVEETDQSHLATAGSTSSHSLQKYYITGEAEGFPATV

`O=S(=O)(O)F`: the Potency result in assay [1], in assay [2], in [3], in [4], in assay [5] and in assay [6] was “inactive” in each case. Further, the Potency entry in assay [7], in assay [8], in assay [9], in assay [10], in [11] and in assay [12] was “inactive” each time. For the same compound, the Potency entry in [13], in [14], in assay [15], in assay [16] and in [17] was “inactive” each time.

In the case of `C=CC(=C)C`, the Potency entry in assay [1], in assay [2], in assay [3], in assay [4], in assay [18] and in assay [5] was “inactive” in each case. Further, the Potency result in [8], in assay [9], in assay [10], in [12], in assay [13] and in [19] was “inactive” throughout. For the same compound, the Potency entry in assay [14] and in assay [15] was “inactive” each time.

As for `C=C(C)C(=O)[O][Sn]([CH2]CCC)([CH2]CCC)[CH2]CCC`, the Potency in [1] is 0.433 µM (active); in [2], 0.306 µM (active); in [3], 30.6 nM (active); in assay [18], 1.74 µM (active); in [7], 0.344 µM (active); in [8] it was 1.37 µM (active). In addition, the Potency was 3.86 µM (active) in assay [9]; 2.73 µM (active) in [10]; 2.73 µM (active) in assay [12]; 549 nM (active) in assay [19]; 1.1 µM (active) in assay [16]. The Potency result in assay [11] is “inactive”.

Regarding `O=[N+]([O-])c1ccc(Cl)c(Cl)c1Cl`, the Potency entry in assay [1], in assay [2], in assay [3], in assay [4], in assay [18] and in assay [6] was “inactive” in each case. In addition, the Potency entry in assay [7], in assay [8], in assay [9], in assay [10], in [11] and in [12] was “inactive” each time. Moreover, the Potency entry in assay [13], in [15] and in [17] was “inactive” in each case.

`CC(Cc1ccc(O)cc1)NCC(O)c1cc(O)cc(O)c1` (stereo not given): the Potency entry in assay [1], in assay [2], in [3], in [4], in assay [5] and in assay [7] was “inactive” each time. Moreover, the Potency entry in assay [8], in [9], in assay [10], in [11], in assay [12] and in [13] was “inactive” each time. The Potency entry in assay [20], in [19], in [14], in [15], in [16] and in assay [17] was “inactive” each time.

Consider `CCCCn1cc[n+](C)c1` (tested in a mixture with another compound), for which the Potency entry in [1], in assay [2], in [3], in [18], in assay [8] and in [9] was “inactive” in each case. For the same compound, the Potency entry in assay [10], in assay [11], in assay [12], in [19], in assay [15] and in assay [16] was “inactive” in each case.

With `COP(=O)(OC)Oc1ccc([N+](=O)[O-])cc1`, the Potency entry in [1], in assay [2], in [3], in assay [5], in assay [6] and in assay [7] was “inactive” in each case. Further, the Potency result in [8], in [10], in assay [11], in assay [12], in [15] and in [16] was “inactive” each time. For the same compound, the Potency in assay [9] was 34.4 µM (active).

For `COC(=O)c1ccccc1S(=O)(=O)NC(=O)Nc1nc(C)nc(OC)n1`, the Potency entry in [1], in assay [2], in assay [3], in assay [18], in [8] and in assay [9] was “inactive” throughout. The Potency result in assay [10], in assay [11], in [12], in assay [19], in [14] and in assay [15] was “inactive” throughout. The Potency result in [16] and in [17] was “inactive” in each case.

In the case of `O=Cc1ccccc1`, the Potency result in [1], in assay [2], in [3], in assay [18], in assay [8] and in assay [12] was “inactive” in each case. The Potency entry in [19], in [14], in [15], in assay [16] and in [17] was “inactive” in each case.

As to `O=C1C[C@@H]2OCC=C3CN4CC[C@]56c7ccccc7N1[C@H]5[C@H]2[C@H]3C[C@H]46`, the Potency result in assay [1], in assay [2], in assay [3], in assay [18], in assay [8] and in assay [9] was “inactive” throughout. The Potency entry in assay [10], in assay [12], in [19], in assay [14], in assay [15] and in assay [16] was “inactive” in each case. For the same compound, the Potency result in assay [17] is “inactive”.

Consider `CN(C)CCc1c[nH]c2ccccc12`, for which the Potency entry in [1], in [2], in assay [3], in [18], in [8] and in [10] was “inactive” each time. Besides, the Potency result in [11], in assay [12], in [19], in assay [14] and in assay [15] was “inactive” in each case.

Consider `COc1ccc2c(c1OC)C(=O)O[C@@H]2[C@H]1c2cc3c(cc2CCN1C)OCO3`, for which the Potency is 6.79 µM (active) in assay [1] and 2.15 µM (active) in assay [10]. For the same compound, the Potency entry in assay [2], in assay [3], in [18], in [9], in [11] and in assay [20] was “inactive” each time. Further, the Potency entry in assay [14], in assay [15], in assay [16] and in assay [17] was “inactive” throughout.

Regarding `CCC(C)Br` (stereo not given), the Potency entry in assay [1], in assay [2], in [3], in assay [18], in assay [8] and in assay [9] was “inactive” in each case. The Potency result in [10], in [11], in [12], in assay [20], in assay [14] and in assay [15] was “inactive” each time. Further, the Potency entry in assay [17] was “inactive”.

With `CCCCn1cc[n+](C)c1.[Cl][Fe-]([Cl])([Cl])[Cl]`, the Potency entry in [1], in assay [2], in assay [3], in assay [18], in assay [8] and in assay [9] was “inactive” throughout. Moreover, the Potency result in [10], in assay [11], in assay [12] and in [16] was “inactive” in each case.

In the case of `N#Cc1c[nH]cc1-c1cccc2c1OC(F)(F)O2`, the Potency in assay [1] is 27.3 µM (active); in assay [2] it was 12.2 µM (active); in [4] it was 13.8 µM [inhibitor] (active); in assay [5], 17.4 µM [inconclusive] (active); in [7] it was 48.6 µM (active); in [9], 27.3 µM (active). In addition, the Potency result in assay [18], in [6], in [8], in assay [10], in [12] and in assay [14] was “inactive” each time. Also, the Potency entry in [15], in assay [16] and in assay [17] was “inactive” each time.

For the origin of these results see PubChem BioAssay (Tox21).
